Data from PubChem BioAssay AID1159580 (chemical genetic matrix, 2015).
In all, about 5,500 compounds went through this assay and about 2,000 (36%) were called active. Roughly 18% stayed inconclusive and do not appear here. Cut-off read from the data, not from the text of the source: active = normalized growth mostly below about 0.91 (no sharp cut-off); inconclusive = no clear call, values can overlap the other calls; inactive = mostly above about 0.92. The list shows a part of the results.

Test: chemical genetic growth profiling, strain panel (AID 1159580);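 note: tested at 20 µM; growth read once vehicle control cultures reached saturation at 30 °C; 1 = growth at the plate median or of vehicle wells; lower values mean less growth of the strain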
Conditions: S. cerevisiae deletion strains, growth OD

Measured: normalized growth

CNC(=O)[C@H]1O[C@@H](n2cnc3c(N)ncnc32)C(O)[C@H]1O (some centres undefined)
inactive: locus YAL013W, strain DEP1, hits give low values 0.987 | locus YAL040C, strain CLN3, hits give low values 0.989 | locus YDR363W, strain ESC2, hits give low values 1.07 | locus YER002W, strain NOP16, hits give low values 0.973 | locus YGR078C, strain PAC10, hits give low values 1 | locus YMR263W, strain SAP30, hits give low values 0.985 | locus YNL128W, strain TEP1, hits give low values 0.983 | locus YNL175C, strain NOP13, hits give low values 0.984 | locus YNL197C, strain WHI3, hits give low values 0.997 | locus YNL224C, strain SQS1, hits give low values 0.996 | locus YNL322C, strain KRE1, hits give low values 1.02 | locus YOR083W, strain WHI5 (second series), hits give low values 1.02 | locus YPL241C, strain CIN2, hits give low values 0.976

CSC1=NNC(c2nn(C)cc2Cl)S1 (centres undefined)
active: locus YAR019C, strain CDC15, hits give low values 0.366 | locus YBL105C, strain PKC1, hits give low values 0.509 | locus YBR135W, strain CKS1, hits give low values 0.582 | locus YBR136W, strain MEC1, hits give low values 0.565 | locus YBR160W, strain CDC28, hits give low values 0.644 | locus YDL017W, strain CDC7, hits give low values 0.586 | locus YDL028C, strain MPS1, hits give low values 0.551 | locus YDL101C, strain DUN1, hits give low values 0.206 | locus YDL108W, strain KIN28, hits give low values 0.653 | locus YDL132W, strain cdc53, hits give low values 0.472 | locus YDL214C, strain PRR2, hits give low values 0.145 | locus YDR052C, strain DBF4, hits give low values 0.874 | locus YDR054C, strain cdc34, hits give low values 0.318 | locus YDR226W, strain ADK1, hits give low values 0.511 | locus YDR477W, strain SNF1, hits give low values 0.134 | locus YER123W, strain YCK3, hits give low values 0.126 | locus YER133W, strain GLC7, hits give low values 0.138 | locus YFL009W, strain cdc4, hits give low values 0.282 | locus YFL029C, strain CAK1, hits give low values 0.374 | locus YFR003C, strain YPI1, hits give low values 0.594 | locus YFR019W, strain FAB1, hits give low values 0.148 | locus YFR028C, strain CDC14, hits give low values 0.444 | locus YGR040W, strain KSS1, hits give low values 0.13 | locus YGR052W, strain FMP48, hits give low values 0.131 | locus YGR092W, strain DBF2, hits give low values 0.117 | locus YHR030C, strain SLT2, hits give low values 0.178 | locus YHR079C, strain IRE1, hits give low values 0.214 | locus YHR082C, strain KSP1, hits give low values 0.236 | locus YHR205W, strain SCH9, hits give low values 0.0971 | locus YIL147C, strain SLN1, hits give low values 0.502 | locus YJL095W, strain BCK1, hits give low values 0.134 | locus YJL128C, strain PBS2, hits give low values 0.31 | locus YJL157C, strain FAR1, hits give low values 0.159 | locus YJR016C, strain ILV3, hits give low values 0.337 | locus YJR066W, strain TOR1 (second series), hits give low values 0.171 | locus YJR066W, strain TOR1, hits give low values 0.17 | locus YKL048C, strain ELM1, hits give low values 0.158 | locus YKL067W, strain YNK1, hits give low values 0.176 | locus YKL101W, strain HSL1, hits give low values 0.142 | locus YKL193C, strain SDS22, hits give low values 0.425 | locus YKL203C, strain TOR2, hits give low values 0.136 | locus YLR113W, strain HOG1, hits give low values 0.157 | locus YLR133W, strain CKI1, hits give low values 0.137 | locus YLR403W, strain SFP1, hits give low values 0.0487 | locus YML070W, strain DAK1, hits give low values 0.147 | locus YMR001C, strain CDC5, hits give low values 0.479 | locus YMR205C, strain PFK2 (second series), hits give low values 0.143 | locus YMR277W, strain FCP1, hits give low values 0.292 | locus YNL006W, strain LST8, hits give low values 0.372 | locus YNL020C, strain ARK1, hits give low values 0.126 | locus YNL161W, strain CBK1, hits give low values 0.393 | locus YNL183C, strain NPR1, hits give low values 0.112 | locus YNL207W, strain RIO2, hits give low values 0.448 | locus YNL222W, strain SSU72, hits give low values 0.455 | locus YNL307C, strain MCK1 (second series), hits give low values 0.122 | locus YOL078W, strain AVO1, hits give low values 0.415 | locus YOL136C, strain PFK27, hits give low values 0.116 | locus YOR061W, strain CKA2, hits give low values 0.118 | locus YOR119C, strain RIO1, hits give low values 0.156 | locus YOR231W, strain MKK1, hits give low values 0.222 | locus YOR329C, strain SCD5, hits give low values 0.487 | locus YPL031C, strain PHO85, hits give low values 0.128 | locus YPL153C, strain RAD53, hits give low values 0.121 | locus YPL204W, strain HRR25, hits give low values 0.16 | locus YPL209C, strain IPL1, hits give low values 0.595 | locus YPL256C, strain CLN2, hits give low values 0.177 | locus YPR025C, strain CCL1, hits give low values 0.511 | locus YPR106W, strain ISR1, hits give low values 0.395 | locus YPR111W, strain DBF20, hits give low values 0.525 | strain NNK1, hits give low values 0.199 | strain TSCII, hits give low values 0.337
